# Source: the supplement of paper PMC7556523
# Unmarked numbers belong to inactive results.
# Experiments:
# [1] = test system: Sporothrix brasiliensis CBS 133006; assay: growth inhibition relative to untreated control; higher = more growth inhibition (more antifungal activity), active = 80 or more; extreme values may be limits of the assay; details: 1 µM; 48 h
# Summary of the method: (§1)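 The reported figure is percent growth inhibition relative to untreated cells, from quadruplicate runs. Yeast-form cells of the reference isolates at 1 x 10^5 CFU/ml were exposed to library compounds at a final 1 μM for 48 h at 35°C in 5% CO2, and growth was assessed by microscopy and spectrophotometric readings.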
# [2] = test system: Sporothrix schenckii ATCC 32286; assay: as above; details: 1 µM; 48 h
# Summary of the method: as §1
SMILES,growth inhibition [1],growth inhibition [2]
O=C(NCc1cc(Cl)cc(Cl)c1)c1c(C(F)(F)F)nc2ccccn12,21.5%,11.2%
Cc1c[nH]c(CCNC(=O)c2cc(-c3ccc(Cl)cc3)cs2)n1,4%,0%
CCC(C)NC(=O)c1ccc(NC(=O)C2(c3ccccc3)CCCC2)cc1 (stereo not given),5.5%,4.25%
O=C(NCc1nnc2n1CCCCC2)c1ccc(-c2ccc(F)cc2)o1,11.2%,0%
CCCCS(=O)(=O)Nc1ccc2cnn(C)c2c1,4.75%,1.75%
Nc1ncnc2c1ncn2C[C@@H](O)[C@@H](O)C(=O)O,5%,11.8%
FC(F)(F)c1nnc2ccc(Cl)nn12,9.25%,14%
C[C@]1(O)C[C@@H](c2nc(-c3ccc4ccc(-c5ccccc5)nc4c3)c3c(N)nccn32)C1,6%,23%
O=C(NCCc1ccccc1)c1cc(-c2cccnc2)cnc1NCC1CC1,0%,0%
O=C(Cn1ccnc1[N+](=O)[O-])NCc1ccccc1,13.8%,4%
CO[C@@H](C(=O)N1Cc2[nH]nc(NC(=O)c3ccc(N4CCN(C)CC4)cc3)c2C1)c1ccccc1,16.2%,1.5%
CC(C)C(C(=O)Nc1ccc(S(=O)(=O)N(C)C)cc1)c1ccc(Cl)cc1 (stereo not given),17.5%,0.5%
Cn1ccnc1CNCCS(=O)(=O)c1cccc(Nc2ccc(-c3cccc(F)c3)cn2)c1,4.25%,0%
Nc1ncnc2[nH]nc(Cc3cccc4ccccc34)c12,6.25%,0%
Cc1ccc(C(=O)Nc2ccc(S(=O)(=O)O)c3cc(S(=O)(=O)O)cc(S(=O)(=O)O)c23)cc1NC(=O)c1cccc(NC(=O)Nc2cccc(C(=O)Nc3cc(C(=O)Nc4ccc(S(=O)(=O)O)c5cc(S(=O)(=O)O)cc(S(=O)(=O)O)c45)ccc3C)c2)c1,28%,19%
COc1ccc(CCN2CCC(NCc3cccc(N(C)C)c3)CC2)cc1,29%,9.75%
CCCNC(=O)N1CCC2(CC1)CC(=O)c1cc(C)ccc1O2,2.25%,2.25%
Clc1ccc(CCNc2cc(-c3ccccc3)nc3ncnn23)cc1,9.75%,18.2%
CC(C(=O)Nc1ccc2oc(-c3ccncc3)nc2c1)c1ccccc1 (stereo not given),15.2%,0.5%
CCOc1ccc(OCC(=O)Nc2cc(C)cc(C)c2)cc1,12.2%,18%
CCc1nc2ccc(C(=O)NCc3ccc4c(c3)OCO4)cn2c1N(C)Cc1cccs1,7%,2.75%
Cc1ccc(NC(=O)c2cc(S(=O)(=O)NC(C)(C)C)ccc2C)nc1,4.25%,0%
CCN(CC)CCCCCCNc1cc(OC)cc2c(C)ccnc12,7%,2.25%
O=C(Nc1cnc2ccccc2c1)c1cccc(-n2cnnn2)c1,0%,4.75%

SMILES,growth inhibition [1],growth inhibition [2]
CC(=O)NC[C@H]1CN(c2ccc(N3CCSCC3)c(F)c2)C(=O)O1,5.5%,0%
CCN(CC)CCCN1CCN(C(=O)c2cccc(-c3noc(C(F)(F)F)n3)c2)CC1,25%,0%
CCCc1ccc(S(=O)(=O)Nc2ccc(CN3CCN(CC4CC4)CC3)cc2)cc1,25.5%,2.25%
CCCCCCCCCCCCCCCCOP(=O)([O-])OCC[N+](C)(C)C,24.8%,0%
Nc1cccnc1Nc1ccc(Cl)cc1,13.8%,0%
FC(F)(F)c1ccc(N(c2cccnc2)C2CCN(c3ccc(C(F)(F)F)cn3)CC2)cc1,0%,0%
Nc1ncc(-c2cn[nH]c2)cc1-c1nc2cc(Cl)cnc2[nH]1,12%,11%
O=C(C1CCN(c2nnnn2-c2ccccc2)CC1)N1CCc2ccccc2C1,2.5%,3%
COc1cccc(OCC(=O)c2ccc(Br)cc2)c1,16%,22%
CCc1nc2ccccc2n1CC(O)COc1cc(C)ccc1Cl (stereo not given),1.25%,11%
CS(=O)(=O)c1cccc(-c2cnc3[nH]cc(-c4ccc(CCC(=O)O)cc4)c3c2)c1,4.25%,0%
CCN(CC)S(=O)(=O)c1ccc(C(=O)Nc2cc(C)nn2-c2nc(C)c(C)c(=O)[nH]2)cc1,1.25%,0%
COc1ccc2nc(C)cc(OCC(=O)NCc3ccccc3)c2c1,1.75%,14.8%
Nc1ccc2ncnc(Nc3ccc(OCc4cccc(F)c4)c(Cl)c3)c2c1,12.8%,8.25%
O=C(COc1cccc(F)c1)Nc1nc(-c2ccccn2)cs1,22.5%,8.75%
CNC1C(OC2C(OC3C(O)C(O)C(N=C(N)N)C(O)C3N=C(N)N)OC(C)C2(O)C=O)OC(CO)C(O)C1O (stereo not given),6%,0%
CO[C@H]1/C=C\O[C@@]2(C)Oc3c(C)c(O)c4c(O)c(/c(=C/NN5CCN(C)CC5)c(O)c4c3C2=O)=N\C(=O)/C(C)=C\C=C/[C@H](C)[C@H](O)[C@@H](C)[C@@H](O)[C@@H](C)[C@H](OC(C)=O)[C@@H]1C,3%,11.2%
CC[C@@H]([C@H](C)O)n1ncn(-c2ccc(N3CCN(c4ccc(OC[C@@H]5CO[C@@](Cn6cncn6)(c6ccc(F)cc6F)C5)cc4)CC3)cc2)c1=O,73%,88.5% (active)
C[C@H]1COc2c(N3CCN(C)CC3)c(F)cc3c(=O)c(C(=O)O)cn1c23,0%,0%
NC(CC(=O)c1ccc(Cl)cc1Cl)C(Cl)(Cl)Cl (stereo not given),9.25%,14%
Cc1cc(NC(=O)c2ccc(S(=O)(=O)N(Cc3ccccc3)C(C)C)cc2)no1,18.2%,2.75%
OCCc1ccc(Nc2nccc(-c3nnc4ccccn34)n2)cc1,28.2%,2.5%
COc1cc(NC(=O)Cc2nn(C)c(=O)c3ccccc23)ccc1Cl,4.5%,0%
O=C(NC1=NCCS1)c1sc2cc(F)ccc2c1Cl,0.75%,0%

SMILES,growth inhibition [1],growth inhibition [2]
CC1(C)Cc2c(c(N3CCOCC3)nc3snc(Br)c23)CO1,4.5%,6.5%
O=C(NCCN1CCCC1)c1cc(NCCCCN2CCC(F)(F)CC2)nc2ccc(Cl)cc12,2.75%,8.5%
Cc1cc2ccccc2n1CC(=O)N1CC(C(=O)N2CCCCC2)Oc2ccccc21 (stereo not given),14.8%,10.8%
CS(=O)(=O)c1ccc(C(=O)N(CC2CCCO2)c2nc3ccccc3s2)cc1[N+](=O)[O-] (stereo not given),27.2%,19%
Cc1nn(C(=O)Nc2cccc(C(F)(F)F)c2)c(C)c1Sc1ncccn1,28.2%,15.2%
Cc1nc(-c2ccccn2)nc(N2CCC(Cc3ccccc3)C2)c1Cl (stereo not given),63%,13%
Cc1noc(C)c1COc1cccc(C(=O)N=c2[nH]cccc2C)c1,0%,8.25%
CCCS(=O)(=O)N1CCC(CO)(Cc2ccccc2C(F)(F)F)CC1,0%,0%
CC(C)(C)c1cc(C(=O)N2CCN(c3nccnc3C#N)CC2)n(Cc2ccccc2)n1,25.8%,15.8%
Cc1ccc2[nH]c3c(NCCN(C)C)ncnc3c2c1,2%,0%
CN1CCC(NCc2cccc(-c3ccc(S(=O)(=O)NCc4ccccc4)cc3)c2)CC1,8%,13.5%
c1ccc(Oc2ccc(-c3cc(C4CCOCC4)[nH]n3)cc2)cc1,3%,2.75%
c1ccc(C[C@@H]2CN(c3nccc(Oc4ccc(-n5ccnc5)cc4)n3)CCN2)cc1,10.2%,9.5%
COc1ccc(-c2nc(-c3cccc(NC(=O)Cc4ccc(F)cc4)c3)no2)cc1OC,6.25%,4%
Cc1cc(Nc2ccncc2)n2nc(C)c(-c3ccccc3Cl)c2n1,5%,4.75%
Cc1ccc(NC(=O)CC2COc3ccccc3O2)cc1Cl (stereo not given),10%,0%
CC(C)(C)OC(=O)N1CCN(c2nccc(-c3ccc(-c4ccc(Cl)cc4)s3)n2)CC1,8%,1%
CNC(=O)C1Cc2ccccc2N1C(=O)Cc1ccc(F)cc1 (stereo not given),32.2%,3.25%
CN1CCN(c2nccc3nc(-c4ccc(F)c(F)c4)[nH]c23)CC1,0%,0%
NCCC(O)C(=O)N[C@@H]1C[C@H](N)[C@@H](OC2O[C@H](CN)[C@@H](O)[C@H](O)[C@H]2O)[C@H](O)C1OC1O[C@H](CO)[C@@H](O)[C@H](N)[C@H]1O (stereo not given in full),9.25%,1%
CCNC(=O)C(C)Nc1nc(-c2cccnc2)nc2sc(C)c(C)c12 (stereo not given),2.25%,16%
Cc1ccc(NC(=O)c2nc[nH]c2C(=O)Nc2nc3ccccc3[nH]2)c(C)c1,17.8%,1.25%
